According to PubChem BioAssay AID1159580 (chemical genetic matrix, 2015):
Values joined by “and” are separate entries in the source; they are usually repeats but may differ in a detail not shown here. Equal values may be shown once. In all, about 5,500 compounds went through this assay and about 2,000 (36%) were called active. Another 18% or so got no clear call; they are omitted. Cut-off read from the data, not from the text of the source: active = normalized growth mostly below about 0.91 (no sharp cut-off); inconclusive = no clear call, values can overlap the other calls; inactive = mostly above about 0.92. Some of the results follow.

Test: chemical genetic growth profiling, strain panel (AID 1159580);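 note: tested at 20 µM; growth read once vehicle control cultures reached saturation at 30 °C; 1 = growth at the plate median or of vehicle wells; lower values mean less growth of the strain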
Conditions: S. cerevisiae deletion strains, growth OD

Measured: normalized growth

O=C(O)c1ccccc1OP(=O)(O)O
inactive: locus YAL021C, strain ccr4, hits give low values 0.962 | locus YAL026C, strain drs2, hits give low values 1.01 | locus YAL030W, strain snc1, hits give low values 1 | locus YBL061C, strain skt5, hits give low values 1.01 | locus YBR009C, strain hhf1, hits give low values 1.03 | locus YBR021W, strain FUR4, hits give low values 1.01 | locus YBR023C, strain chs3, hits give low values 1.01 | locus YBR171W, strain sec66, hits give low values 1.01 | locus YBR229C, strain ROT2, hits give low values 1.01 | locus YBR231C, strain swc5, hits give low values 1.02 | locus YBR279W, strain paf1, hits give low values 1 | locus YCL011C, strain gbp2, hits give low values 1.01 | locus YCL016C, strain dcc1, hits give low values 1 | locus YCL029C, strain bik1, hits give low values 0.994 | locus YCL061C, strain MRC1, hits give low values 1 | locus YCL069W, strain vba3, hits give low values 0.997 | locus YCR088W, strain abp1, hits give low values 1.01 | locus YDL005C, strain med2, hits give low values 1 | locus YDL035C, strain GPR1, hits give low values 1.01 | locus YDL040C, strain nat1, hits give low values 0.996 | locus YDL074C, strain BRE1, hits give low values 1.02 | locus YDL101C, strain DUN1, hits give low values 1.02 | locus YDL134C, strain PPH21, hits give low values 1.02 | locus YDL185W, strain tfp1, hits give low values 0.976 | locus YDL192W, strain arf1, hits give low values 0.989 | locus YDR001C, strain nth1, hits give low values 0.993 | locus YDR069C, strain doa4, hits give low values 1.02 | locus YDR101C, strain arx1, hits give low values 1.01 | locus YDR137W, strain rgp1, hits give low values 0.987 | locus YDR150W, strain NUM1, hits give low values 1.01 | locus YDR159W, strain sac3, hits give low values 1.02 | locus YDR162C, strain NBP2, hits give low values 1.02 | locus YDR195W, strain ref2 1.01 | locus YDR297W, strain sur2, hits give low values 1 | locus YDR318W, strain mcm21, hits give low values 0.992 | locus YDR334W, strain swr1, hits give low values 1 | locus YDR335W, strain msn5, hits give low values 1.01 | locus YDR388W, hits give low values 0.987 | locus YDR392W, strain spt3, hits give low values 0.979 | locus YDR502C, strain sam2, hits give low values 0.994 | locus YEL003W, strain gim4, hits give low values 1.01 | locus YEL037C, strain rad23, hits give low values 0.997 | locus YEL061C, strain CIN8 (second series), hits give low values 1.01 | locus YEL061C, strain CIN8, hits give low values 1.01 | locus YER015W, strain faa2, hits give low values 1.01 | locus YER016W, strain bim1, hits give low values 1 | locus YER110C, hits give low values 0.992 | locus YER111C, strain swi4, hits give low values 1.01 | locus YER155C, strain BEM2 (second series), hits give low values 1.05 | locus YER155C, strain BEM2, hits give low values 1.01 | locus YER167W, strain BCK2, hits give low values 1.01 | locus YFR010W, strain ubp6, hits give low values 1.03 | locus YGL078C, strain dbp3, hits give low values 0.997 | locus YGL086W, strain mad1, hits give low values 0.996 | locus YGL167C, strain pmr1, hits give low values 1.01 | locus YGL173C, strain kem1, hits give low values 1.01 | locus YGL227W, strain vid30, hits give low values 1.01 | locus YGL240W, strain doc1, hits give low values 1.02 | locus YGL248W, strain PDE1, hits give low values 1.02 | locus YGL253W, strain hxk2, hits give low values 1.04 | locus YGR135W, strain pre9, hits give low values 0.988 | locus YGR252W, strain gcn5, hits give low values 0.97 | locus YHR013C, strain ard1, hits give low values 0.997 | locus YHR027C, strain rpn1, hits give low values 1 | locus YHR030C, strain SLT2, hits give low values 1.01 and 0.96 | locus YHR079C, strain IRE1 (second series), hits give low values 0.996 | locus YHR079C, strain IRE1, hits give low values 0.95 | locus YHR094C, strain hxt1, hits give low values 0.991 | locus YHR129C, strain ARP1, hits give low values 1.01 | locus YHR142W, strain chs7, hits give low values 0.958 | locus YHR200W, strain rpn10, hits give low values 0.995 | locus YIL066C, strain RNR3, hits give low values 1.02 | locus YIL073C, strain SPO22, hits give low values 0.999 | locus YIL125W, strain kgd1, hits give low values 0.987 | locus YIR030C, strain dcg1, hits give low values 0.995 | locus YJL092W, strain hpr5, hits give low values 1 | locus YJL095W, strain BCK1 (second series), hits give low values 1 | locus YJL095W, strain BCK1, hits give low values 1.03 and 0.973 | locus YJL115W, strain asf1, hits give low values 0.99 | locus YJL129C, strain trk1, hits give low values 1 | locus YJL134W, strain LCB3, hits give low values 1 | locus YJL154C, strain vps35, hits give low values 0.996 | locus YJL164C, strain tpk1, hits give low values 0.981 | locus YJL166W, strain qcr8, hits give low values 1.01 | locus YJL168C, strain set2, hits give low values 0.986 | locus YJL187C, strain SWE1 (second series), hits give low values 1.02 | locus YJL187C, strain SWE1, hits give low values 0.997 | locus YJR043C, strain POL32, hits give low values 1.01
